For 8 compounds, growth results are on record in PubChem BioAssay (NCI).

Holding throughout (test): NCI-60 one-dose screen, 48 h (100 = growth as untreated, 0 = no growth, -100 = all killed)
What all share (conditions): 10 µM unless noted

Test [1] relates to HCT-15 colon.
Test [2] deals with HT29 colon.
Test [3] has as its system SNB-75 CNS.
The subject of test [4] is SNB-19 CNS.
For test [5], the system named is U251 CNS.
Test [6] relates to PC-3 prostate.
In test [7] the test system is SK-MEL-5 melanoma.
Test [8] relates to UACC-62 melanoma.
Test [9] has as its system SK-MEL-28 melanoma.
Test [10] relates to SK-MEL-2 melanoma.
The test system of test [11] is EKVX NSCLC.
Test [12] relates to SN12C renal.
Test [13] concerns UO-31 renal.
In test [14] the test system is ACHN renal.
The test system of test [15] is CAKI-1 renal.
In test [16] the test system is A498 renal.
For test [17], the system named is CCRF-CEM leukemia.
For test [18], the system named is MOLT-4 leukemia.
The test system of test [19] is LOX IMVI melanoma.
Test [20] relates to TK-10 renal.

This is part of a sample that, as a whole, favours compounds with a hit. Of some 83,000 tested, about 20% had one in any assay.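 The endpoint reported here, percent growth, reads 100 for growth as untreated, 0 for no net growth and -100 for all cells dead.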 Values without a mark were called inactive. Activity calls are given as the source filed them. The calls were made as follows: active = growth percent below 10; inactive = the rest.

Turning to `CCSc1nc(Nc2ccc(S(=O)(=O)Nc3ccon3)cc2)c(C#N)c(-c2cccc(Br)c2)n1`, the growth is 87.3% in [1]; 91.8% in test [2]; 93.3% in test [3]; 100% in test [4]; 81.1% in test [5]; 79.6% in test [6]. In addition, the growth was 85.4% in test [7]; 91.5% in [8]; 103% in test [9]; 119% in test [10]; 87.7% in [11]; 99.2% in [12]. Besides, the growth was 102% in test [13]; 91.3% in test [14]; 87.8% in test [15]; 93.7% in [16]; 77.7% in test [17]; 72.6% in test [18].
In the case of `CCCCN1c2nc3ccccc3cc2Sc2cc3ccccc3nc21`, the growth is 94.9% in test [1]; 95.2% in test [2]; 107% in [3]; 107% in test [4]; 109% in test [5]; 78.6% in test [6]. Besides, the growth in test [7] is 82.1%; in [19] it was 103%; in test [9], 116%; in test [10], 61.9%; in test [11], 85.1%; in test [12] it was 102%. In addition, the growth in test [13] is 22%; in test [20], 108%; in test [14], 107%; in test [15], 460%; in test [16], 116%; in [17], 89.2%. In test [18], the growth is 103%.
As for `Nc1ccc(Oc2c(F)c(F)c(Oc3ccc(N)cc3)c(F)c2F)cc1`, the growth is 86.7% in [1]; 108% in test [2]; 89.5% in [3]; 94.8% in test [4]; 83.3% in test [5]; 84.4% in test [6]. The growth in [7] was 111%; in test [19], 86.5%; in test [9], 115%; in test [10] it was 17.5%; in test [11], 105%; in [12], 103%. In addition, the growth is 63.6% in test [13]; 101% in test [20]; 93.5% in [14]; 95.6% in test [15]; 111% in [16]; 78.2% in test [17]. Further, the growth in [18] was 79.3%.
For `Nc1nc(NC2CC2)c2ncn(C3C=CC(CO)C3)c2n1` (configuration not stated), the growth in test [1] is 107%; in test [2], 101%; in [3], 117%; in test [4], 112%; in test [5], 102%; in test [6], 119%. Besides, the growth was 91.6% in test [7]; 83.6% in [8]; 118% in test [9]; 89.4% in test [10]; 115% in [11]; 98.2% in test [12]. In addition, the growth in test [20] was 96.4%; in [14], 103%; in [15], 90.4%; in test [16] it was 104%; in test [17], 97.3%; in [18] it was 76.9%.
As to `CCSCC1CC(O)(c2ccccc2)C(c2ccccc2)C(c2ccc(Cl)cc2)O1` (configuration not stated), the growth in test [1] was 7.75% (active); in test [2], 13.5%; in [3], 59.4%; in [4] it was 28.5%; in [5], 5.12% (active); in test [6] it was 4.66% (active). The growth in test [7] is -94.8% (active); in test [8], 0.0955% (active); in [9], -18.7% (active); in test [10], 16.9%; in test [11] it was -4.64% (active); in test [12], -49.9% (active). The growth in test [13] was 11.9%; in test [14] it was 22.8%; in test [15], -51.3% (active); in [16], -13.3% (active); in [17], 13.3%.
In the case of `C/C(=C\CCc1ccoc1)CC/C=C(\C)CCCNc1ccc(F)cc1`, the growth in [1] was 93.3%; in test [2] it was 78.8%; in test [3], 94.3%; in test [4] it was 97.7%; in test [5] it was 94.2%; in test [6], 94.9%. The growth is 99.9% in test [7]; 83.8% in test [8]; 96.6% in [9]; 106% in [10]; 76.2% in test [12]; 54.6% in test [13]. For the same compound, the growth in test [20] is 113%; in test [14], 97.9%; in test [15] it was 88.7%; in test [16], 79.7%; in test [17], 58.7%; in test [18] it was 59.6%.
In the case of `O=C(N/N=C/c1ccc(Cl)cc1Cl)c1ccccc1Nc1cccc(C(F)(F)F)c1`, the growth in [1] was 72.5%; in [2], 86.7%; in test [3] it was 78%; in test [4] it was 76.1%; in test [5], 22.4%; in [6], 60.5%. Further, the growth was 53.5% in test [7]; 50% in test [19]; 92.2% in test [9]; 54.9% in test [10]; -27.9% (active) in test [11]; 53.3% in [12]. In addition, the growth in test [13] is 25.7%; in test [20], 106%; in test [14], 35.9%; in test [15] it was 55.5%; in test [16] it was -7.44% (active); in test [17] it was 32.4%. For the same compound, the growth in [18] is 55.8%.
`CC[n+]1c(/C=C/c2ccc(N3CCCC3)cc2)cccc1/C=C/c1ccc(N2CCCC2)cc1`: the growth in test [1] is -85.7% (active); in [2], -82.9% (active); in test [3] it was -92.7% (active); in [4], -93.9% (active); in [5], -89.6% (active); in [6], -76.8% (active). Further, the growth was -87.6% (active) in test [7]; -76.5% (active) in test [19]; -93.6% (active) in [9]; -89.8% (active) in test [10]; -76.4% (active) in test [11]; -79.9% (active) in [12]. The growth is -92.6% (active) in test [13]; -80.5% (active) in [20]; -96.3% (active) in test [14]; -67.9% (active) in [15]; -93% (active) in test [16]; -7.16% (active) in test [17]. For the same compound, the growth in [18] is 10.3%.
